In all, about 5,500 compounds went through this assay and about 2,000 (36%) were called active. Another 18% or so got no clear call; they are omitted. Rule as the data show it: active = normalized growth mostly below about 0.91 (no sharp cut-off); inconclusive = no clear call, values can overlap the other calls; inactive = mostly above about 0.92. The list shows a part of the results.
Assay: chemical genetic growth profiling, strain panel (AID 1159580);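 also: tested at 20 µM; growth read once vehicle control cultures reached saturation at 30 °C; 1 = growth at the plate median or of vehicle wells; lower values mean less growth of the strain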
Settings: S. cerevisiae deletion strains, growth OD
[1] = locus YAL013W, strain DEP1, hits give low values
[2] = locus YAL040C, strain CLN3, hits give low values
[3] = locus YCL061C, strain MRC1 (second series), hits give low values
[4] = locus YDR363W, strain ESC2, hits give low values
[5] = locus YER002W, strain NOP16, hits give low values
[6] = locus YMR263W, strain SAP30, hits give low values
[7] = locus YMR307W, strain GAS1, hits give low values
[8] = locus YNL153C, strain GIM3, hits give low values
[9] = locus YNL175C, strain NOP13, hits give low values
[10] = locus YNL197C, strain WHI3, hits give low values
[11] = locus YNL224C, strain SQS1, hits give low values
[12] = locus YNL322C, strain KRE1, hits give low values
[13] = locus YOR083W, strain WHI5 (second series), hits give low values
[14] = locus YPL055C, strain LGE1, hits give low values
[15] = locus YPL241C, strain CIN2, hits give low values
[16] = locus YDR150W, strain NUM1, hits give low values
[17] = locus YGR078C, strain PAC10, hits give low values

Measured: normalized growth

NCC1(CC(=O)O)CCCCC1
inactive: [1] 1 | [2] 0.991 | [3] 1.01 | [4] 0.995 | [5] 1.01 | [6] 0.999 | [7] 0.99 | [8] 1.02 | [9] 1.01 | [10] 1.01 | [11] 1.02 | [12] 0.998 | [13] 0.977 | [14] 0.999

C[N+]1(C)C2CCC1CC(OC(=O)c1c[nH]c3ccccc13)C2 (configuration not stated)
inactive: [1] 1.02 | [2] 1.06 | [3] 0.996 | [4] 1 | [5] 0.974 | [6] 0.997 | [7] 1.01 | [9] 0.973 | [10] 1.01 | [11] 1.02 | [12] 1 | [13] 0.978 | [14] 1 | [15] 1

CSC(=N)N
inactive: [2] 0.992 | [3] 1.01 | [16] 1.01 | [4] 1.02 | [5] 0.984 | [17] 1.01 | [7] 1.01 | [8] 1.01 | [9] 1.01 | [10] 1 | [11] 1 | [13] 1.01 | [15] 1.01

CN(C)CCCCSC(=N)N
inactive: [1] 1.04 | [2] 0.998 | [3] 1.02 | [16] 1.01 | [4] 1.02 | [5] 0.985 | locus YJR075W, strain HOC1, hits give low values 1.04 | [7] 1.01 | locus YNL128W, strain TEP1, hits give low values 0.999 | [9] 0.995 | [10] 0.992 | [11] 1 | [13] 1.01

CCSC(=N)N
active: [2] 1.12 [resistant] | [14] 1.17 [resistant]
inactive: locus YAL021C, strain ccr4, hits give low values 1.03 | locus YAL026C, strain drs2, hits give low values 1.01 | locus YAL030W, strain snc1, hits give low values 1.01 | locus YBL061C, strain skt5, hits give low values 1.02 | locus YBR009C, strain hhf1, hits give low values 1.01 | locus YBR023C, strain chs3, hits give low values 1.02 | locus YBR171W, strain sec66, hits give low values 1.02 | locus YBR231C, strain swc5, hits give low values 1.01 | locus YBR279W, strain paf1, hits give low values 1.01 | locus YCL011C, strain gbp2, hits give low values 1.02 | locus YCL016C, strain dcc1, hits give low values 1.01 | [3] 1 | locus YCL061C, strain MRC1, hits give low values 1.01 | locus YCL069W, strain vba3, hits give low values 1.01 | locus YCR088W, strain abp1, hits give low values 1.02 | locus YDL005C, strain med2, hits give low values 1.03 | locus YDL040C, strain nat1, hits give low values 1.02 | locus YDR001C, strain nth1, hits give low values 1.01 | locus YDR069C, strain doa4, hits give low values 1.01 | locus YDR137W, strain rgp1, hits give low values 1.01 | [16] 1.01 | locus YDR159W, strain sac3, hits give low values 1.05 | locus YDR195W, strain ref2 1.01 | locus YDR297W, strain sur2, hits give low values 1.02 | locus YDR334W, strain swr1, hits give low values 1.01 | locus YDR335W, strain msn5, hits give low values 1.02 | [4] 1.01 | locus YDR392W, strain spt3, hits give low values 0.975 | locus YEL003W, strain gim4, hits give low values 1.01 | locus YEL037C, strain rad23, hits give low values 1.01 | locus YEL061C, strain CIN8 (second series), hits give low values 1.01 | [5] 0.999 | locus YER015W, strain faa2, hits give low values 1.01 | locus YER016W, strain bim1, hits give low values 1.02 | locus YER111C, strain swi4, hits give low values 1.02 | locus YER155C, strain BEM2 (second series), hits give low values 1.05 | locus YFR010W, strain ubp6, hits give low values 1.01 | locus YGL167C, strain pmr1, hits give low values 1.03 | locus YGL173C, strain kem1, hits give low values 1.01 | locus YGL227W, strain vid30, hits give low values 1.02 | locus YGL240W, strain doc1, hits give low values 1.02 | locus YGL253W, strain hxk2, hits give low values 1.02 | [17] 1.02 | locus YGR229C, strain SMI1, hits give low values 1.04 | locus YHR013C, strain ard1, hits give low values 1 | locus YHR027C, strain rpn1, hits give low values 1.02 | locus YHR142W, strain chs7, hits give low values 1.03 | locus YJL092W, strain hpr5, hits give low values 1.01 | locus YJL095W, strain BCK1 (second series), hits give low values 1.01 | locus YJL115W, strain asf1, hits give low values 1.02 | locus YJL129C, strain trk1, hits give low values 1.04 | locus YJL154C, strain vps35, hits give low values 1.01 | locus YJL164C, strain tpk1, hits give low values 1.01 | locus YJL166W, strain qcr8, hits give low values 1.02 | locus YJL187C, strain SWE1, hits give low values 1.01 | locus YKL160W, strain elf1, hits give low values 1.02 | locus YKR026C, strain gcn3, hits give low values 1.01 | locus YKR091W, strain srl3, hits give low values 1.01 | locus YLL001W, strain dnm1, hits give low values 1.02 | locus YLL026W, hits give low values 1.01 | locus YLL041C, strain sdh2, hits give low values 1.02 | locus YLR027C, strain aat2, hits give low values 1.01 | locus YLR221C, strain rsa3, hits give low values 1.01 | locus YLR258W, strain gsy2, hits give low values 1.01 | locus YLR262C, strain YPT6 (second series), hits give low values 1.02 | locus YLR320W, strain mms22, hits give low values 1.03 | locus YLR342W, strain FKS1, hits give low values 1.02 | locus YLR357W, strain rsc2, hits give low values 1.01 | locus YLR370C, strain arc18, hits give low values 1.02 | locus YLR384C, strain iki3, hits give low values 1.02 | locus YML120C, strain ndi1, hits give low values 1.01 | locus YMR058W, strain fet3, hits give low values 1.02 | locus YMR125W, strain sto1, hits give low values 1.01 | locus YMR129W, hits give low values 1.02 | locus YMR205C, strain PFK2, hits give low values 0.998 | locus YMR231W, strain pep5, hits give low values 1.01 | [6] 1.01 | [7] 1.03 | locus YNL071W, strain lat1, hits give low values 1.02 | [8] 1.03 | [9] 0.988 | [10] 0.992 | locus YNL209W, strain ssb2, hits give low values 1.01 | [11] 1.01 | locus YNL248C, strain rpa49, hits give low values 1.02 | locus YNL322C, strain KRE1 (second series), hits give low values 1.02 | [12] 1.01 | locus YNR049C, strain mso1, hits give low values 1.01 | locus YOR001W, strain rrp6, hits give low values 1.02 | locus YOR070C, strain gyp1, hits give low values 1.01 | locus YOR080W, strain dia2, hits give low values 1.03 | [13] 0.995 | locus YOR083W, strain WHI5, hits give low values 1.03 | locus YOR106W, strain vam3, hits give low values 1.04 | locus YOR265W, strain rbl2, hits give low values 1.01 | locus YOR270C, strain vph1, hits give low values 1.07 | locus YOR290C, strain snf2, hits give low values 0.96 | locus YPL051W, strain arl3, hits give low values 1.02 | locus YPL078C, strain atp4, hits give low values 1.02 | locus YPL106C, strain sse1, hits give low values 1.04 | locus YPL240C, strain hsp82, hits give low values 1.02
